DAGLB inhibitor – diacylglycerol lipase beta (human) inhibition. inhibition, % at 5.17 µM. AID 504411. HEK293T DAGLB membrane lysate, EnzChek fluorogenic substrate. hit rate 0.059% among 340,000. Q8NCG7; in the data active = inhibition above about 34%
Rtt109 HAT inh – inhibitors of Candida albicans Rtt109/Vps75 histone acetyltransferase. Q5AAJ8. purified Rtt109/Vps75, ThioGlo CoA-SH fluorescence, 4 h. inhibition, % at 34.9 µM. hit rate 0.16% among 330,000. AID 540336;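 active = inhibition of at least 50% in every replicate; inconclusive = best replicate reaches 50% inhibition but some replicates fall short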
ABHD5 PLIN5 PPI – ABHD5-PLIN5 protein interaction inhibition. Q00G26+Q8WTS1. Split G. princeps luciferase complementation, luminescence, 4 h. inhibition, % at 4 µM. hit rate 0.78% among 360,000;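 active = inhibition above the mean inhibition across every tested compound plus 3 SD, cut at about 22% in these data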
Cardio protect – myocardial damage modulation in H9c2 cells; hit rate 0.63% among 360,000; H9c2 cardiomyocytes, H2O2 injury protection, ATPLite, 2 h; protection from H2O2 cell death, % at 20 µM;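 active = compounds giving at least 50% protection of heart cells from peroxide-induced death in the single-dose screen, raw or plate-pattern-corrected value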
Myeloid diff 2 – compounds promoting myeloid differentiation | ER-HoxA9 myeloid progenitors, lysozyme-GFP differentiation, flow cytometry | hit rate 1% among 360,000 | AID 624256 | calls only at 10 µM;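 active = normalized GFP-positive differentiation at or above the plate's own cutoff, the solvent-only control mean plus 3 SD; inconclusive = no clear call, values can overlap the other calls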;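 note: cells exposed to compound for four days before flow analysis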
sPLA2-III inh – Inhibits HGIII-sPLA2 liposome hydrolysis, primary screen; QFRET BODIPY PC-A2 liposome hydrolysis, fluorescence; Q9NZ20; hit rate 0.56% among 370,000; inhibition, % at 12.2 µM; AID 743126;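 active = inhibition above mean plus 3 SD of compounds lying within the high and low control bounds, cut at about 19% in these data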
Target sequence (Q9NZ20 whole entry, looked up): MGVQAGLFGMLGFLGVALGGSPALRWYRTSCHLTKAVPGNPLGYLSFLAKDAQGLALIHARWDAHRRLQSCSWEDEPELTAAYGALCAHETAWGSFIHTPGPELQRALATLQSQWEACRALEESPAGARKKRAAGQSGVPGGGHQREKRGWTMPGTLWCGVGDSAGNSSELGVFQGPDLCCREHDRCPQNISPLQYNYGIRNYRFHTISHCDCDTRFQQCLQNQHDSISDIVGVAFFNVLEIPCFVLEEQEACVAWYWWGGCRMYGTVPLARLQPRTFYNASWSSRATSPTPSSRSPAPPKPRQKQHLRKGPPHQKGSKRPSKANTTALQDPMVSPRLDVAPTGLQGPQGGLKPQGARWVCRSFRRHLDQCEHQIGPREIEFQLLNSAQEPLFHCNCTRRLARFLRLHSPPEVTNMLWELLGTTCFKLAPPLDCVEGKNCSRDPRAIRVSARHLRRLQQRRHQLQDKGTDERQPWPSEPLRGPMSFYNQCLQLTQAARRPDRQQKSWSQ
Hits are given with their value; . = inactive; ? = inconclusive; / = no result given; + = active, no number. This is a sample that favours compounds with a hit; in the whole collection about 2.9% have one here.

SMILES	DAGLB inhibitor	Rtt109 HAT inh	ABHD5 PLIN5 PPI	Cardio protect	Myeloid diff 2	sPLA2-III inh
CC(C)C(OC(=O)c1nsc(Cl)c1Cl)C(=O)NC(C)(C)C (centres undefined)	.	.	.	.	.	.
CN(C)S(=O)(=O)c1cc(NC(=O)CSc2ncc(C(F)(F)F)cc2Cl)ccc1Cl	.	.	.	.	+	.
Cc1c(-c2ccccc2)oc2c(C(=O)OCC(=O)Nc3ccc(C(N)=O)cc3)cccc2c1=O	.	.	.	74	.	.
N#CCCN(C(=O)COC(=O)CCc1nc2ccccc2c(=O)[nH]1)c1ccccc1F	.	.	.	58	.	.
Cc1cccn2c(=O)c(C=O)c(NCc3ccccc3)nc12	/	/	.	.	+	.
COc1cccc(-c2cc(C(=O)Nc3cccc(O)c3)no2)c1	.	.	.	.	.	.
O=C(Cn1[nH]c(=O)c2ccccc2c1=O)OCC(=O)N1CCc2ccccc2C1	.	.	.	90	.	.
Cc1ccc(C2=NOC(C)(c3nnc(-c4ccccc4)o3)C2)cc1 (centres undefined)	.	.	.	.	.	.
CCOc1ccc(N(CC(=O)Nc2cccc(C)c2)S(C)(=O)=O)cc1	.	.	.	.	.	.
CC(OC(=O)CCc1nc2ccccc2c(=O)[nH]1)C(=O)NC1CCCC1 (centres undefined)	.	.	.	55	.	.
CCNc1ccc(Br)cc(C(=O)/C=C/c2ccc(Cl)cc2Cl)c1=O	.	.	47.0	.	.	.
CC(=O)NC12CC3CC(C1)CC(C(=O)Nc1c(C)n(C)n(-c4ccccc4)c1=O)(C3)C2	.	.	.	.	.	.
Cc1nc(N2N=C(c3ccc(Cl)cc3)CC2c2ccco2)sc1C(=O)N(C)C (centres undefined)	.	.	22.4	.	+	.
CC1CCN(c2ccc(NC(=O)c3cccnc3)cc2)CC1	.	.	.	.	+	.
COCCNC(=O)C1(C)CCCN(C(=O)c2cccc3ccccc23)C1 (centres undefined)	/	/	.	.	.	.
CN(C)/C=N/c1c(C#N)cnn1-c1nc2ccccc2s1	.	.	.	.	.	.
CCN(CC)C(=O)c1[nH]cnc1C(=O)NCC(=O)OCc1ccccc1	.	.	.	105	.	.
Cc1cc(C)cc(N(CC(=O)N2CCc3ccccc32)S(=O)(=O)c2c(C)noc2C)c1	.	.	.	.	.	.
CC(C(=O)O)n1c2ccccc2c2cn[nH]c(=O)c21 (centres undefined)	.	.	.	.	.	.
CCOC(=O)C(NC(=O)CC(C)C)(Nc1cc(C)on1)C(F)(F)F (centres undefined)	.	.	.	.	.	.
CCOc1cc(/C=C2\SC(=N)N(c3nccs3)C2=O)ccc1OCCN1CCOCC1	.	.	.	54	.	.
COC(=O)c1[nH]c2cc(OC)c(OC)cc2c1/C=N/Nc1ccccc1	.	/	.	75	.	.
CCOC(=O)N1CCN(S(=O)(=O)c2ccc(C(=O)Nc3nc4c(s3)CC(C)CC4)cc2)CC1 (centres undefined)	.	.	.	.	.	.
Cc1ccc(OCCOC(=O)CCc2nc3ccccc3c(=O)[nH]2)cc1	.	.	.	55	.	.
O=C1C(Cl)=C(N2CCCCC2)C(=O)N1c1ccccc1Cl	.	.	.	.	.	.
SMILES	DAGLB inhibitor	Rtt109 HAT inh	ABHD5 PLIN5 PPI	Cardio protect	Myeloid diff 2	sPLA2-III inh
Cc1ccc(NS(=O)(=O)c2ccccc2[N+](=O)[O-])cc1S(=O)(=O)N1CCCCC1	.	.	.	.	.	.
Cc1cccc(NS(=O)(=O)c2cccc(C(=O)NCC(C)(C)N3CCOCC3)c2)c1	.	.	.	.	+	.
COC(=O)[C@]12C[C@H](CC(=O)N3CCCCC3)C(=O)N(CCc3ccc(OC)c(OC)c3)C1=C[C@H](C(C)(C)C)O[C@@H]2C	/	/	/	/	/	.
O=C(CN1C(=O)S/C(=C\c2ccc(C(=O)O)cc2)C1=O)Nc1ccccc1	.	.	.	.	.	.
CCN1CCc2c(sc(NC(=S)NC(=O)c3ccc(Cl)cc3)c2C(N)=O)C1	.	.	.	.	+	.
CN(C)c1cccc(-c2cc(Nc3ccc(C(C)(C)C)cc3)ncn2)c1	/	/	.	.	.	.
O=c1[nH]nc(-c2ccc(NCCCO)c([N+](=O)[O-])c2)c2ccccc12	.	/	.	58	.	.
Cc1cccc(NC(=O)C(C)SCc2nc3sc4c(c3c(=O)[nH]2)CCCC4)n1 (centres undefined)	.	.	.	.	+	.

Source: PubChem
